# Data reported in PubChem BioAssay (Tox21).
# Results filed as inconclusive are left out. Where a call stands in place of a potency, no number is given. Calls of active or inactive are those of the source. Unless noted, calls come from the whole dose curve.
# Assay: qHTS assay for small molecules that induce genotoxicity in human embryonic kidney cells expressing luciferase-tagged ATAD5 (AID 651632; active = well fitted activation curve with a large enough effect in the repeat runs; note: nearly all actives have a fitted effect of over 15% in size)
# Settings: HEK293T ATAD5-luciferase induction, 16 h; series mostly up to 83.3 µM
# In short: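 HEK293T cells carrying a luciferase reporter tagged to ATAD5 were exposed to compound or DMSO vehicle for 16 hr at 37C, 5% CO2. Amplite was added, and after 30 min at room temperature luciferase activity was read as a marker of ATAD5 induction.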
row,SMILES,Potency
1,CC(C)C[C@H]1C(=O)N2CCC[C@H]2[C@]2(O)O[C@](NC(=O)[C@@H]3C=C4c5cccc6[nH]c(Br)c(c56)C[C@H]4N(C)C3)(C(C)C)C(=O)N12,inactive
2,CC(C)Nc1ccc(NC(C)C)c2c1C(=O)c1ccccc1C2=O,inactive
3,O=C1CCCCCCCCCCCC(=O)OCCO1,inactive
4,COc1cc(Cl)ccc1Oc1ccc(Cl)cc1Cl,inactive
5,Cc1cccc(C)c1OCC(=O)N[C@@H](Cc1ccccc1)[C@@H](O)C[C@H](Cc1ccccc1)NC(=O)[C@H](C(C)C)N1CCCNC1=O,inactive
6,CCCCCCCCCCCCCCOS(=O)(=O)O,inactive
7,O=C(CS)Nc1ccccc1,inactive
8,CC1CCC(=O)C1=O (stereo unspecified),inactive
9,O=C(O)CC(=O)C(=O)O,inactive
10,CCC(C)c1cc(C(C)(C)C)c(O)c(C(C)(C)C)c1 (stereo unspecified),inactive
11,CNCCCCOc1ccccc1Cc1ccccc1,inactive
12,CCCCCCCCCCO[C@@H]1O[C@H](CO)[C@@H](O)[C@H](O)[C@H]1O,inactive
13,O=C(Nc1ccccc1)c1ccccc1O,inactive
14,CCO[C@H](Cc1ccc(OCCc2ccc(OS(C)(=O)=O)cc2)cc1)C(=O)O,inactive

# Assay: qHTS assay for small molecule agonists of the p53 signaling pathway - cell viability (AID 651633); note: nearly all actives have a fitted effect of over 30% in size; note: potency is the fitted concentration of half-maximal effect;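 for activity change, negative = cytotoxicity: p53RE-bla HCT reporter cells with a stable beta-lactamase p53 reporter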
# Settings: p53RE-bla HCT-116 viability, ATP luminescence, 16 h; series mostly up to 83.3 µM
# In short: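 Viability counter-read: CellTiter-Glo luminescence (30 min, room temperature) in the same p53RE-bla plates. These plates had been exposed to compounds for 16 h at 37 C.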
SMILES,Potency,"activity change, negative = cytotoxicity"
CC(C)Nc1ccc(NC(C)C)c2c1C(=O)c1ccccc1C2=O,inactive,
Cc1cccc(Nc2ccccc2)c1,inactive,
CCN(CC)CCOC(=O)C(c1ccccc1)C1CCCCC1 (stereo unspecified),inactive,
Cc1c(N)cccc1[N+](=O)[O-],inactive,
O=C(O)C1(C(=O)Nc2ccc(Cl)cc2Cl)CC1,inactive,
CC[N+](C)(CC)CCOC(=O)C(O)(c1ccccc1)C1CCCCC1 (stereo unspecified),inactive,
CCCCCCCC/C=C\CCCCCCCC(=O)OCC,inactive,
CCc1cc(C2=C(C(=O)O)N(c3ccccc3C(F)(F)F)S(=O)(=O)c3ccccc32)cc2c1OCO2,inactive,
CCOC(=O)COC(=O)c1cc(Oc2ccc(C(F)(F)F)cc2Cl)ccc1[N+](=O)[O-],inactive,
Nc1ncn([C@H]2C[C@H](O)[C@@H](CO)O2)c(=O)n1,inactive,
NC(N)=NCCC[C@H](N)C(=O)O,inactive,
CN(C)c1ccc(/C=C/c2ccc([N+](=O)[O-])cc2)cc1,,-6.1% [at 8.08 µM] (inactive)
CCCNCC(O)COc1ccccc1C(=O)CCc1ccccc1 (stereo unspecified),inactive,
CN1CCC(=C2c3ccccc3Sc3ccccc32)CC1,29.8 µM (active),
C=CC(=O)OCCOCCOCCOCCOC(=O)C=C,inactive,
O=C(O)c1nc(Cl)c(Cl)c(Cl)c1Cl,inactive,
CCCCCCCCCCCCCCCCOS(=O)(=O)O,inactive,
